For nine compounds, growth results are on record in PubChem BioAssay (NCI).

About 83,000 compounds went through this panel and 20% of them were active in at least one assay; those are over-represented in the sample as a whole.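 Percent growth is the endpoint: 0 to 100 indicates growth inhibition (40 means 60% inhibition), 0 means no net growth, and negative values indicate cell death.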 A number with no mark means an inactive call. Calls of active or inactive are those of the source. How the source made its calls: active means growth percent below 10; inactive means the rest.

Assay in all cases: NCI-60 one-dose screen, 48 h (100 = growth as untreated, 0 = no growth, -100 = all killed)
What all share (conditions): 10 µM unless noted

In test [1] the test system is RPMI-8226 leukemia.
Test [2] relates to OVCAR-8 ovarian.
The test system of test [3] is OVCAR-5 ovarian.
Test [4] concerns OVCAR-4 ovarian.
Test [5] has as its system SK-OV-3 ovarian.
Test [6] relates to IGROV1 ovarian.
Test [7] deals with OVCAR-3 ovarian.
The test system of test [8] is HS 578T breast.
The test system of test [9] is NCI/ADR-RES ovarian.
Test [10] has as its system T-47D breast.
The test system of test [11] is BT-549 breast.
In test [12] the test system is MDA-MB-435 melanoma.
The subject of test [13] is SW-620 colon.
Test [14] has as its system MCF7 breast.
Test [15] relates to HCC-2998 colon.
Test [16] concerns KM12 colon.
The test system of test [17] is HCT-116 colon.

Consider `COc1ccc(/C=C/C(=O)Nc2ncnc3nc[nH]c23)cc1`, for which the growth in test [1] is 99%; in [2], 103%; in test [3], 118%; in test [4] it was 98.8%; in test [5], 113%; in [6] it was 105%. Besides, the growth in test [7] is 104%; in test [8], 101%; in test [9] it was 96.6%; in test [10], 91.2%; in test [11] it was 103%; in [12] it was 91.1%. In addition, the growth in [13] was 110%; in test [14], 78.9%; in [15], 111%; in [16], 95.8%.

For the compound `O=C1NC(c2ccc(F)cc2)N=C2C(c3ccccc3)=NOC12` (centres undefined), the growth in test [1] is 107%; in test [2], 106%; in [3] it was 108%; in [4], 105%; in [5], 106%; in test [6], 108%. The growth in test [7] was 109%; in test [8], 106%; in test [10] it was 104%; in test [11] it was 106%; in test [12] it was 106%; in test [13], 106%. Also, the growth was 101% in [14], 103% in test [17], 101% in test [15] and 98.8% in [16].

Turning to `N#Cc1ccc(N2Cc3cc(Cl)ccc3OC3=C2C(=O)N(Cc2ccccc2)C3=O)cc1`, the growth in [1] was -23.3% (active); in test [2] it was 4.56% (active); in test [3] it was -5.13% (active); in [4], -7.68% (active); in test [5], 94.2%; in test [6] it was 13%. The growth in [7] was -82.1% (active); in [8], 38.1%; in test [9], 6.99% (active); in [10] it was -60.1% (active); in test [11] it was -50.5% (active); in [12] it was -42.5% (active). Further, the growth in test [13] was -75.8% (active); in [14], -1.6% (active); in test [15] it was 40.4%; in test [16], 61.4%.

Turning to `COc1cc(NCC(=O)Nc2cc(Nc3cccc(C(F)(F)F)c3)ncn2)c(Cl)c(OC)c1Cl`, the growth in test [1] is 83.5%; in test [2], 94.1%; in test [3], 98.2%; in test [4], 99.2%; in test [5], 93.6%; in test [6], 95.3%. For the same compound, the growth in test [7] was 95.5%; in test [8], 82.2%; in test [10], 81.2%; in test [11], 88.9%; in test [12], 102%; in test [13] it was 104%. Further, the growth is 85.8% in test [14], 87.4% in test [17], 103% in [15] and 92.3% in test [16].

`Cc1cc(C)c2nc(Nc3nc(C)c(C)c(=O)[nH]3)nc(C)c2c1`: the growth in test [1] is -17.1% (active); in test [2] it was 15.5%; in test [3], 48.8%; in [4], 20.8%; in test [5], 7.87% (active); in test [6], 9.55% (active). For the same compound, the growth is 5.78% (active) in test [7]; 21.2% in test [8]; 18.9% in test [10]; 9.69% (active) in test [11]; 15.7% in [12]; 9.96% (active) in [13]. For the same compound, the growth in test [14] was 3.09% (active); in test [17], 3.76% (active); in test [15] it was 21.9%; in [16], 11.3%.

Turning to `C=C1C(=O)O[C@H]2[C@H]1CC/C(COC(=O)/C=C/c1cccnc1)=C\CC[C@@]1(C)O[C@@H]21`, the growth in test [1] was 2.83% (active); in test [2] it was 40.6%; in test [3], 59.1%; in test [4] it was 32.4%; in test [5], 80.2%; in [6], 36.7%. Also, the growth was -6.31% (active) in test [7]; 62.8% in [8]; 23% in test [10]; 20.5% in [11]; 27.7% in test [12]; -32% (active) in test [13]. Further, the growth is 11.9% in test [14], -66.3% (active) in test [17], 94.8% in [15] and 79.4% in test [16].

In the case of `COc1ccc(C(C)c2cc(OC)c(OC)c(OC)c2)cc1` (centres undefined), the growth in test [1] was 15.3%; in test [2], 10.9%; in test [3], 50.3%; in [4], 34.3%; in [5], 33.2%; in test [6], 28.5%. Further, the growth in [7] is -14.1% (active); in test [8], 37.5%; in test [9] it was 13.8%; in [10], 63.1%; in [11] it was 24.6%; in [12], -42.6% (active). Also, the growth is 27% in test [13], 13.8% in [14], 30.2% in test [15] and 9.1% (active) in test [16].

Take `CC1(c2ccccc2Cl)NC(=O)NC1=O` (centres undefined): the growth in test [1] was 102%; in test [2], 102%; in test [3], 106%; in [4], 109%; in test [5], 97.3%; in test [6], 106%. Further, the growth in test [7] is 106%; in [8] it was 99.7%; in test [10], 79.3%; in [11] it was 99%; in test [12], 105%; in [13], 102%. Also, the growth in test [14] was 96.9%; in test [17], 107%; in test [15], 92.3%; in [16] it was 109%.

Take `COc1cccc(NC(=O)Nc2ccc(Nc3ncnc4[nH]c(C)c(C)c34)cc2)c1`: the growth in test [1] was 90.8%; in [2] it was 91.7%; in test [3] it was 114%; in test [4], 109%; in test [5], 102%; in test [6], 115%. Further, the growth was 113% in [7]; 83.9% in test [8]; 107% in test [9]; 89.8% in [10]; 97.7% in test [11]; 102% in test [12]. For the same compound, the growth in [13] is 110%; in [14], 91.1%; in test [15], 115%; in test [16] it was 70.6%.
